SMILES strings stand for the structures. Unmarked numbers belong to inactive results. The source made the active and inactive calls. Calls come from the whole dose curve; as a rule, active = well fitted curve in the direction sought with a large enough effect in the repeat runs; inconclusive = weak or mixed curves; inactive = flat fitted curve, though single readings scatter.
% is set by controls: 0 for no effect and ±100 for the full control effect.

A short description of the experiment: qHTS assay to test for compound auto fluorescence at 535 nm (green) in HepG2 cell free culture (AID 720686). As to conditions: Cell-free medium, green autofluorescence 485/535 nm; series mostly up to 91.3 µM; fluorescence, % of fluorescein control: at the top concentration. The text has this: U.S. Tox21 Program National Center for Advancing Translational Sciences [NCATS] NIH Chemical Genomics Center [NCGC] U.S. Environmental Protection Agency [EPA] National Institutes of Environmental Health Sciences [NIEHS] National Toxicology Program [NTP] U.S. Food and Drug Administration [FDA] Tox21 Assay Overview: Compound auto fluorescence often interferes with screening of the compound library against various biological targets and signaling pathways. Some of these compounds may have fluorophoric properties. Such properties may interfere with the assay outputs resulting in false positives and/or negatives. To decrease such complications and ensure the compound activities are relevant in terms of biological response, the Tox21 10K compound library was screened for auto fluorescence. From the fluorophores used as reporter signals in our screening assays, the auto fluorescence equivalencies of compounds against three fluorophores have been evaluated: Triamterene, Fluorescein and Rose Bengal sodium for blue, green and red fluorescence, respectively. The fluorescence intensities were measured using Excitation/Emission wavelengths at 405/460nm, 485/535nm and 540/590nm for blue, green and red labels, respectively. This assay includes the green fluorescence data.
Tox21 Assay Protocol Summary: 5 uL of culture medium (MEM containing 10% FBS) per well was dispensed into black wall/clear bottom 1536-well plates using a Multidrop Combi Dispenser (ThermoFisher Scientific, Waltham, MA). After 23 nL compound or DMSO vehicle was transferred into assay plate by a pintool work station (Kalypsys, San Diego, CA), fluorescence intensities in the assay plates were measured by an Envision (PerkinElmer, Shelton, CT) plate reader using three labels for measuring blue, green and red fluorescence at […] 460, 535 and 590nm respectively.
On to `CC(=O)SC[C@@H](Cc1ccccc1)C(=O)NCC(=O)OCc1ccccc1`, for which the fluorescence, % of fluorescein control was -0.0189% [at 18.6 µM].

For `Fc1ccc(C(c2ccc(F)cc2)N2CCN(C/C=C/c3ccccc3)CC2)cc1`, the “fluorescence, % of fluorescein control” value is 0.201% [at 46 µM].

On to `COc1cc(/C=C/C(=O)O[C@H]2CC[C@]34C[C@]35CC[C@]3(C)[C@@H]([C@H](C)CCC=C(C)C)CC[C@@]3(C)[C@@H]5CC[C@H]4C2(C)C)ccc1O`, for which the Potency entry is “inactive”.

Consider `Cn1cc(C(=O)[C@@H]2CCc3nc[nH]c3C2)c2ccccc21`, for which the “fluorescence, % of fluorescein control” value is 0.0087% [at 46 µM].

`CC(C)c1ccc2c(c1)CC[C@H]1[C@](C)(CN)CCC[C@]21C`: the “fluorescence, % of fluorescein control” value was -0.0023%.

Regarding `Oc1ccc(N=Nc2ccccc2)cc1`, the “fluorescence, % of fluorescein control” value is -0.0755% [at 95.7 µM].

Take `[O-][n+]1ccccc1SSc1cccc[n+]1[O-]`: the “fluorescence, % of fluorescein control” value is -0.0789% [at 46 µM].

As for `C/C=C(\C)C(=O)OCc1ccccc1`, the “fluorescence, % of fluorescein control” value was 0.0485%.

`Cc1cc(O)c2ccccc2c1O`: the “fluorescence, % of fluorescein control” value is 0.128% [at 46 µM].

As for `OCCCCCCCCCCCCBr`, the “fluorescence, % of fluorescein control” value is 0.0147% [at 95.7 µM].

For the molecule `Nc1ccccc1O`, the “fluorescence, % of fluorescein control” value was -0.0247%.

As to `COc1cc(-c2ccc(N=C=O)c(OC)c2)ccc1N=C=O`, the “fluorescence, % of fluorescein control” value was -0.0093% [at 46 µM].

Consider `C[C@H](CCC(=O)O)[C@H]1CC[C@H]2[C@@H]3CC[C@@H]4C[C@H](O)CC[C@]4(C)[C@H]3CC[C@]12C`, for which the Potency entry is “inactive”.

In the case of `Oc1cccc2cc3cccc(O)c3c(O)c12`, the “fluorescence, % of fluorescein control” value is -0.0079%.

Take `O=C(NOCC1CC1)c1ccc(F)c(F)c1Nc1ccc(I)cc1Cl`: the “fluorescence, % of fluorescein control” value was 0.0875% [at 46 µM].

`NNc1nc(-c2ccccc2)cs1`: the “fluorescence, % of fluorescein control” value was -0.0086% [at 95.7 µM].

With `CCCCN1C(=O)[C@@H]([C@H](O)C2CCCCC2)NC(=O)C12CCN(Cc1ccc(Oc3ccc(C(=O)O)cc3)cc1)CC2`, the “fluorescence, % of fluorescein control” value is -0.0446%.

On to `CCOC(=O)O[C@H](C)OC(=O)c1ccc2c(c1)cc(C(=O)NC1CCN(C(C)C)CC1)n2Cc1cc(-c2ccc(Cl)s2)on1`, for which the “fluorescence, % of fluorescein control” value is -0.0232%.

For `Cc1onc(-c2c(Cl)cccc2Cl)c1C(=O)N[C@@H]1C(=O)N2[C@@H]1SC(C)(C)[C@@H]2C(=O)O`, the “fluorescence, % of fluorescein control” value was -0.134% [at 46 µM].

Consider `OCCN(CCO)c1nc(N2CCCCC2)c2nc(N(CCO)CCO)nc(N3CCCCC3)c2n1`, for which the “fluorescence, % of fluorescein control” value is 7.29% [at 46 µM].

For `CSc1ccc(/C=C2/C(C)=C(CC(=O)O)c3cc(F)ccc32)cc1`, the “fluorescence, % of fluorescein control” value is -0.0124% [at 46 µM].

As for `O=[N+]([O-])c1cc(Cl)c(Cl)c(Cl)c1Cl`, the “fluorescence, % of fluorescein control” value was 0.0037%.

Consider `CN(C)C(=O)C1(N2CCCCC2)CCN(CC[C@@]2(c3ccc(Cl)c(Cl)c3)CN(C(=O)c3ccccc3)CCO2)CC1`, for which the “fluorescence, % of fluorescein control” value is 0.0246%.

In the case of `C=C(C)C(=O)OCC[N+](C)(C)C`, the “fluorescence, % of fluorescein control” value was -0.0166%.

Take `O=C1CCCc2c1cc1ccc3cccc4ccc2c1c34`: the “fluorescence, % of fluorescein control” value was -0.0562% [at 95.7 µM].

For `CN(C)c1ccc(SC#N)cc1`, the “fluorescence, % of fluorescein control” value is 0.0058%.

As to `CN(C)[C@@H]1C(=O)C(C(N)=O)=C(O)[C@@]2(O)C(=O)C3=C(O)c4c(O)ccc(Cl)c4[C@@H](O)[C@H]3C[C@@H]12`, the “fluorescence, % of fluorescein control” value was 0.0917% [at 46 µM].

Consider `CCCCCCCCCCCCCCCCCC[N+](C)(C)Cc1ccccc1`, for which the “fluorescence, % of fluorescein control” value is -0.0507%.

Turning to `CCN(CCC#N)c1ccc(N=Nc2c(Cl)cc([N+](=O)[O-])cc2Cl)cc1`, the “fluorescence, % of fluorescein control” value is 0.115%.

Turning to `CCc1oc2ccccc2c1C(=O)c1cc(Br)c(O)c(Br)c1`, the “fluorescence, % of fluorescein control” value was -0.17% [at 46 µM].

Consider `CCOC(=O)c1nc(C(Cl)(Cl)Cl)n(-c2ccc(Cl)cc2Cl)n1`, for which the “fluorescence, % of fluorescein control” value is 0.0155%.

Turning to `C[n+]1cc2c3c(ccc2c2ccc4cc5c(cc4c21)OCO5)OCO3`, the “fluorescence, % of fluorescein control” value was 0.426% [at 46 µM].

As for `O=C(NO)C1(NS(=O)(=O)c2ccc(Oc3ccc(F)cc3)cc2)CCOCC1`, the “fluorescence, % of fluorescein control” value was -0.0313%.

As to `CCN1/C(=C/C=C/c2sc3ccccc3[n+]2CC)Sc2ccccc21`, the “fluorescence, % of fluorescein control” value is 2.29% [at 46 µM].

Regarding `O=C(O)c1cc(O)c2c(c1)C(=O)c1cccc(O)c1C2=O`, the “fluorescence, % of fluorescein control” value is 0.0022% [at 95.7 µM].

Take `CCN(CC)CCNC(=O)c1c(C)[nH]c(/C=C2\C(=O)Nc3ccc(F)cc32)c1C`: the “fluorescence, % of fluorescein control” value is 3.81% [at 46 µM].

In the case of `CCCCCCCC[P+](CCCCCCCC)(CCCCCCCC)CCCCCCCC`, the “fluorescence, % of fluorescein control” value was 0.0899%.

Regarding `CCCCCCCCOC(=O)c1ccc(O)cc1`, the Potency result was “inactive”.

As for `NC(=O)CC[C@@H]1NC(=O)[C@H](Cc2ccccc2)NC(=O)[C@H](Cc2ccc(O)cc2)NC(=O)CCSSC[C@@H](C(=O)N2CCC[C@H]2C(=O)N[C@@H](CCCN=C(N)N)C(=O)NCC(N)=O)NC(=O)[C@H](CC(N)=O)NC1=O`, the Potency entry was “inactive”.

In the case of `CCCCCCCCCCCCCCCC(=O)OC[C@H](O)[C@H]1OC(=O)C(O)=C1O`, the Potency result was “inactive”.

(Values after PubChem BioAssay (Tox21).)
